Molecules are shown by their SMILES. The campaign covered roughly 340,000 compounds. About 3,300 (0.97%) were called active.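 How the source made its calls: active means mean activation above about 17%, with every replicate also reaching it (limit read from the data, passing the limit was not always enough); inconclusive means only one of the two conditions met; inactive means the rest.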 The full list was thinned out, with actives kept by preference.

Protein FosB (Mus musculus), sequence (P13346 whole entry, looked up): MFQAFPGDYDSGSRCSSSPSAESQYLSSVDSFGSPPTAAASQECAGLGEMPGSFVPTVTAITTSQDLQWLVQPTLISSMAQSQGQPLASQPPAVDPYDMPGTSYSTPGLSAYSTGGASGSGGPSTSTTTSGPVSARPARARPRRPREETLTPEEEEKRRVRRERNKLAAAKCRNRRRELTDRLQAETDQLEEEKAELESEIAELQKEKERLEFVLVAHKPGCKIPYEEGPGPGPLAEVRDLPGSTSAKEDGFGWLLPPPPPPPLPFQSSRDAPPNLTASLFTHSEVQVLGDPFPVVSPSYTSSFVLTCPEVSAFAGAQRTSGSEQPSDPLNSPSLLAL

This assay has as its target Protein FosB (Mus musculus) (UniProt P13346). Description: enhancers of mouse delta FosB DNA binding – biochemical, fluorescence polarization, TAMRA-CDK5 oligo, single point, primary screen (AID 493131). Particulars: purified delta FosB, at 25 µM, stronger effect = higher value, percent of positive-control signal above neutral wells. (In general: Fluorescence polarisation rises when a labelled molecule tumbles more slowly, as on binding a larger partner.)
On to `O=C(O)c1ccccc1C(=O)NC1=NN(c2ccccc2)CC1`, for which the activation was -3.52% (inactive).

Turning to `COC(=O)C(C(=O)Nc1cccc(Cl)c1C)C1CCCC1` (stereo not given), the activation is 0.709% (inactive).

Regarding `CS(=O)(=O)N1CCc2nc(-c3ccccc3)sc2C1`, the activation was -1.76% (inactive).

Turning to `CCN(C(=O)COC(=O)c1ccc(COc2ccc3c(C)cc(=O)oc3c2)cc1)C1CCS(=O)(=O)C1` (stereo not given), the activation is 2.03% (inactive).

For `COc1ccc(C)cc1NC(=O)CSc1ccc(Cl)cc1`, the activation was -7.74% (inactive).

In the case of `Cc1cc(C)cc(NC(=O)CN2C(=O)c3ccccc3C2=O)c1`, the activation was 3.94% (inactive).

Take `O=C(Nc1cc(-c2nc3ncccc3o2)ccc1Cl)c1ccco1`: the activation is -46.8% (inactive).

As to `CN(Cc1cccs1)C(=O)Cc1c[nH]c2ccccc12`, the activation was 0.954% (inactive).

For `S=C(NCc1ccc2c(c1)OCO2)NCc1ccco1`, the activation was -2.47% (inactive).

Consider `COc1ccc([N+](=O)[O-])cc1N(CC(O)Cn1nnc2ccccc21)S(=O)(=O)c1ccc(C)cc1` (stereo not given), for which the activation is -8.08% (inactive).

`COc1cccc(CNC(=O)c2nnn(CC(=O)Nc3cc(Cl)ccc3C)c2N)c1`: the activation is 70.5% (active).

With `COc1ccc(C2NC(=O)c3ccccc3N2)cc1` (stereo not given), the activation is -0.293% (inactive).

As to `O=C(CN1CCN(c2ccc(Cl)cc2)CC1)c1ccccc1`, the activation is 1.64% (inactive).

On to `CS(=O)(=O)N(CC(=O)N1CCCC1)Cc1ccccc1`, for which the activation was -9% (inactive).

Turning to `O=C(Nc1ccccc1)Nc1nnc(COc2ccccc2F)s1`, the activation was 28.4% (active).

With `CCCc1nnc(SCC(=O)Nc2ccc(C(=O)OCC)cc2)o1`, the activation is -7.89% (inactive).

Turning to `O=C(N/N=C/c1cccc(Br)c1)c1ccc(N2CCCC2=O)cc1`, the activation was 86.6% (active).

As for `O=C(Cc1ccc(-n2c(=O)c3sccc3n(Cc3ccc(F)cc3)c2=O)cc1)NCc1ccco1`, the activation was 20.9% (active).

As for `COc1ccccc1CNC(=O)Cn1c(=O)oc2cc(Cl)ccc21`, the activation is 46.6% (active).

As for `CCOc1ccc(NC(=O)c2ccc(CSc3nnnn3C)cc2)cc1`, the activation is -3.33% (inactive).

Take `CCCCn1c(N)c(N(CCC(C)C)C(=O)COC(=O)c2ccc(CC)cc2)c(=O)[nH]c1=O`: the activation is 23.1% (active).

In the case of `COC(=O)c1cc(NC(=O)CN2CCN(C(C)=O)CC2)cc(C(=O)OC)c1`, the activation is 2.81% (inactive).

In the case of `COc1ccc2nc(C)cc(Nc3cccc(C(=O)O)c3)c2c1`, the activation was -0.297% (inactive).

As to `COC(=O)c1ccc(CSc2ccc(S(=O)(=O)N3CCCCC3)cn2)cc1`, the activation is 8.71% (inactive).

Regarding `CS(=O)(=O)N(CC(=O)N1CCN(Cc2ccccc2)CC1)c1ccc2c(c1)OCCO2`, the activation was -2.7% (inactive).

In the case of `Cc1noc(C)c1NC(=O)Nc1cccc2c1O[C@H](CN(C)C(=O)Nc1ccccc1)[C@@H](C)CN([C@H](C)CO)C2=O`, the activation is 4.59% (inactive).

Consider `N#Cc1c(NC(=O)CSc2nc3ccccc3c(=O)n2Cc2ccco2)sc2c1CCCC2`, for which the activation is 6.6% (inactive).

With `CC(=O)N1CSCC1C(=O)O` (stereo not given), the activation was 0.385% (inactive).

On to `CNc1nc(SC)nc(N(C#N)CC(=O)OC)n1`, for which the activation is 0.989% (inactive).

For the molecule `COc1cccc(/C=N/NC(=O)c2[nH]nc3c2CCc2ccccc2-3)c1O`, the activation was 76.1% (active).

Take `O=C(Nc1nnc(C2COc3ccccc3O2)o1)c1ccc(F)cc1` (stereo not given): the activation was 1.05% (inactive).

As to `S=c1c2[nH]cnc2ncn1CCSc1ncnc2nc[nH]c12`, the activation was 3.83% (inactive).

Turning to `COc1ccc2c(c1)c1nc3n(c(=O)c1n2CC(=O)Nc1ccccc1)CCS3`, the activation is 2.33% (inactive).

As to `O=[N+]([O-])c1ccc(N2CCN(c3ccc(O)cc3)CC2)c(Cl)c1`, the activation was -9.93% (inactive).

Regarding `CCOc1ccc(N(C)S(=O)(=O)c2cnc[nH]2)cc1`, the activation was -0.199% (inactive).

On to `CC1=C(C(=O)OCc2ccccc2)C(c2ccc(C(F)(F)F)cc2)NC(=O)N1CCCCCC(=O)O` (stereo not given), for which the activation is -6.43% (inactive).

Regarding `COc1ccc(-c2cc(C(=O)n3cnc4ccccc43)c3ccccc3n2)cc1`, the activation was -10% (inactive).

As for `Cc1nc(-c2ccc(Cl)cc2)sc1C1(C)CC(c2ccc(Br)cc2)=NO1` (stereo not given), the activation was -6.82% (inactive).

In the case of `CC(C)CN(C(=O)COC(=O)c1ccc(Cl)c(N)c1)c1c(N)n(Cc2ccccc2)c(=O)[nH]c1=O`, the activation was 0.351% (inactive).

`Cc1cc(C)c2nc3nc(C)cc(C)c3c(N)c2c1`: the activation was 25.9% (active).

With `O=C(COC(=O)c1cnccn1)Nc1cccc2ccccc12`, the activation was -2.31% (inactive).

For the molecule `CCN(CC(=O)Nc1c(F)cccc1F)C(=O)Cc1cccs1`, the activation was 3.46% (inactive).

`C#CCOCCOCCOCCNc1nc(N2CCN(C(=O)C(Cc3ccc(O)cc3)n3cc(C(N)CC(C)C)nn3)CC2)nc(N2CCN(C(=O)C(Cc3ccc(O)cc3)n3cc(C(N)C(C)CC)nn3)CC2)n1` (stereo not given): the activation was 22.4% (active).

For `CC(=O)Nc1ccc(S(=O)(=O)N2CCSCC2)cc1`, the activation was -10.4% (inactive).

For the molecule `C#CCOCCOCCOCCNc1nc(N2CCN(C(=O)[C@H](CCCCN)n3cc(CCC(=O)O)nn3)CC2)nc(N2CCN(C(=O)[C@H](CCCCN)n3cc(CC(C)O)nn3)CC2)n1` (stereo not given in full), the activation was 2.6% (inactive).

For `COc1ccc(-n2cnnc2SCC(=O)Nc2cccc([N+](=O)[O-])c2)cc1`, the activation is 9.7% (inactive).

For `Cc1oc(-c2cccc(Cl)c2)[n+]([O-])c1C`, the activation is 7.9% (inactive).

Consider `CN1CCN(c2nc(Nc3ccc(O)cc3)nc3ccccc23)CC1`, for which the activation is 10.9% (inactive).

`O=C(NN=CC=Cc1ccccc1)C(O)C(O)C(=O)NN=CC=Cc1ccccc1` (stereo not given): the activation is 2.15% (inactive).

For the molecule `O=C(Nc1c[nH]c(=O)[nH]c1=O)OCc1ccccc1`, the activation is 1.77% (inactive).

On to `CC1CCCCC1NC(=O)/C(C#N)=C/C=C/c1ccccc1[N+](=O)[O-]` (stereo not given), for which the activation is -2.37% (inactive).

In the case of `O=C1c2cccc3cccc(c23)C(=O)N1CCCCCc1n[nH]c(=S)o1`, the activation was -2.23% (inactive).

Turning to `CC(=O)c1cccc(NC(=O)[C@@H](NC(N)=O)C(C)C)c1`, the activation is 2.28% (inactive).

Consider `COc1cccc(C2CC(c3cccs3)=NN2C(=O)CSC2=NCCS2)c1OC` (stereo not given), for which the activation was -11.4% (inactive).

Regarding `COC(=O)c1nc2n(n1)C(c1ccc([N+](=O)[O-])cc1)C(C(=O)Nc1ccc(Cl)cc1)=C(C)N2` (stereo not given), the activation was 34.5% (active).

As to `C/C=C(\C)C(=O)N1CC2(CC(c3cccc(NC(=O)CCCCC)c3)=NO2)C[C@@H]1C(N)=O` (stereo not given in full), the activation is -1.2% (inactive).

On to `COc1ccc(NC(=O)Cn2nnc(C(=O)NCCc3ccc(OC)c(OC)c3)c2N)cc1`, for which the activation is -1.69% (inactive).

On to `COc1ccc(Br)cc1C(=O)NC(=S)Nc1cc(-c2nc3ccccc3[nH]2)ccc1C`, for which the activation is 30.2% (active).

For `c1ccc(CN2CCC(N=C3NN=C(c4ccc5c(c4)OCCO5)CS3)CC2)cc1`, the activation was 18.3% (active).

On to `Cc1ccc(NC(=O)Nc2ccccc2)c(Br)c1`, for which the activation is -6.25% (inactive).

The record behind these values is PubChem BioAssay AID493131 (Broad Institute, 2011).
